aSyn 5UTR act: Activators via SNCA 5'UTR binding, MLPCN. alpha-synuclein 5'UTR reporter, activators screen. activity score, % (tested at 7.5 µM), hits read low. 300,000 compounds, 7.1% hits; in the data active means activity score below about -60%
* hit, by the source's call. These entries were drawn from the full list.

SMILES	aSyn 5UTR act
Cc1c(/C=C/C(=O)c2cccs2)cnn1C	-125*
CC(C#Cc1ccc2c(c1)COc1c3ccccc3nn1-2)OC(C)(C)C (stereo not given)	-114*
N#C/C(=C1/CCCCCN1)c1nc2ccccc2s1	-73*
CCc1nnc(NC(=O)CSc2ccc(-c3ccc(-n4cccn4)cc3)nn2)s1	-98*
Cc1nc(NC(=O)c2cccnc2)ccc1Br	-83*
O=c1n(Cc2ccccc2Cl)nc2n1-c1ccccc1SC2	-87*
Cn1cc(SCC(=O)Nc2ccc3c(c2)OCCO3)c2ccccc21	-78*
C/C(=N\NC(=O)c1c(Cl)cnn1C)c1cccc(NC(=O)c2ccc(C)cc2)c1	-72*
CCOc1ccc2nc(NC(=O)CSC3=NCCS3)sc2c1	-77*
O=C(Nc1ccccc1)N1CCC(c2ccccc2)C1 (stereo not given)	-141*
COc1cccc(OC)c1OCCCOc1cccc2cccnc12	-106*
CCCc1nnc(NC(=O)c2ccc([N+](=O)[O-])cc2)s1	-67*
Cc1nnc(NC(=O)C2COc3ccccc3O2)s1 (stereo not given)	-118*
COCCNC(=O)c1noc2c1CCc1cc(OC)ccc1-2	-98*
CCN1CCN(c2ccc(NC(=O)c3ccccc3F)cc2Cl)CC1	-136*
CC(C)n1cnc2cc(NC(=O)c3ccco3)ccc21	-71*
Nc1nc(CSc2ccccc2)nc(N2CCCCC2)n1	-129*
COc1ccc(C(=O)C(CN2CCOCC2)c2ccccc2)cc1F (stereo not given)	-108*
COc1ccc(-c2csc(NCc3ccco3)n2)cc1C	-195*
CC(C)CC(=O)Nc1cccc(-c2cn3ccsc3n2)c1	-126*
Cc1ccc(-c2noc(-c3ccno3)n2)cc1	-126*
O=C(N/N=C/c1ccco1)Nc1ccccc1	-130*
COc1cc(NC(=O)c2cc(-c3ccccc3Cl)on2)cc(OC)c1OC	-76*
CC(=O)c1ccc(-n2c(C)ccc2-c2ccccc2)cc1	-109*
c1ccc2c(-n3cccn3)cccc2c1	-83*
SMILES	aSyn 5UTR act
CS(=O)(=O)c1cccc(C(=O)Nc2ccc3c(c2)OCCCO3)c1	-101*
BrC(=C\c1ccccc1)/C=N/N1CCN(c2ccccc2)CC1	-65*
CC(C)=CCc1c(O)cc2c(=O)c3ccc(O)cc3oc2c1O	-141*
Cc1nnc(SCC(=O)Nc2nc3c(s2)CC(C)CC3)s1 (stereo not given)	-75*
CN1N=C(/C=C/c2ccccc2)CCC1=O	-134*
O=C(c1cc(COc2ccc3c(c2)CCCC3)on1)N1CCCC1	-118*
NNc1nc2c(-c3cccc(C(F)(F)F)c3)nnn2c2ccccc12	-71*
Cc1c(Cl)cccc1NC(=O)c1cc(C2CC2)on1	-207*
Cc1cc(Nc2ccccc2)nc(-c2ccccc2O)n1	-101*
Cc1csc(NC(=O)c2cnccn2)n1	-105*
COc1ccccc1/C=C/C(=O)c1ccc(Cl)cc1	-62*
CCCCCn1cnc2sc(-c3ccccc3)cc2c1=O	-299*
O=C(Nc1ccc2c(c1)OCO2)Nc1ccc(Br)cn1	-157*
CN(C)c1ccc(N/C=C/C(=O)c2ccco2)cc1	-105*
O=C(Nc1ccc(Cl)cn1)c1cccc(F)c1	-204*
Cc1ccccc1OCC(=O)NC1CCCCCCC1	-65*
COc1ccccc1Nc1nc(-c2cccnc2)cs1	-110*
O=C(Nc1ccc2c(c1)OCCO2)c1ccccn1	88
CC(=O)c1c(C)oc2ccc(OCc3ccccc3)cc12	-71*
COc1cccc2cc(C(=O)NCc3ccco3)c(=Nc3ccc(C(=O)O)cc3)oc12	-90*
COc1ccc(C=C2c3ccccc3C(=O)c3ccccc32)c(OC)c1	98
Cc1ccc2nc(NC(=O)CSc3nncc(=O)n3N)sc2c1	-98*
Cc1cccc(-n2ncc3c(Nc4ccc(F)cc4)ncnc32)c1	-108*
N#Cc1cc2cc3c(cc2nc1SCC(=O)N1CCOCC1)OCCO3	110
O=C(NC(=S)Nc1ccc2c(c1)OCCO2)c1cccc(Br)c1	-302*
SMILES	aSyn 5UTR act
Cc1nc2nc(NC(=O)c3ccco3)nn2c(C)c1Cl	-95*
CCOC(=O)C1(Cc2cccc(OC)c2)CCCN(C(=O)c2cc(CC(C)C)[nH]n2)C1 (stereo not given)	-118*
Cc1ccc(NC(=O)CSc2nccn2C)cc1F	-62*
COc1ccc(C(=O)/C=C/Nc2cc(C)on2)cc1	-94*
Nc1nc(COc2ccccc2C=O)nc(Nc2ccccc2)n1	-119*
O=C(Nc1cc(C(F)(F)F)ccc1N1CCOCC1)c1ccc2ccccc2n1	-80*
COC(=O)C1C(=O)c2c([nH]c(C(=O)OCC3CCCO3)c2C)CC1C (stereo not given)	-113*
CC(C)(C)c1ccc(C(=O)NCCN2CCOCC2)cc1	-190*
COc1ccc(Br)cc1/C=C/C(=O)Nc1ccc2ccccc2c1	-91*
CSc1ccccc1OCc1cc(C(=O)N2CCCC(C)C2)no1 (stereo not given)	-134*
COc1ccc(-c2nnc(N(C)C(=O)C3CCOC3)s2)cc1 (stereo not given)	-66*
CC1(C)Cc2c(sc3nc(-c4cc5ccccc5o4)n(N)c(=O)c23)CO1	-203*
CC[C@@H](C)[C@H](CNC)NC[C@@H](Cc1cccc2ccccc12)NCCc1cccc(C(F)(F)F)c1	125
COc1ccc(C(=O)COC(=O)c2ccc(N(C)C)cc2)cc1	-64*
CCn1cnc2cc(NCc3ccc(Cl)cc3)ccc21	-111*
CCCCCCn1cnc2c(oc3nc4c(cc32)CCCC4)c1=O	-108*
COc1ccc(CC(=O)c2ccc(O)cc2O)cc1	-85*
Cc1ccc(OC(=O)c2oc3ccc(F)cc3c2C)c(C)c1	-112*
Cc1nc2ccc(NC(=O)c3ccccc3)cc2s1	-106*
Nn1c(SCc2ccccc2)nc2ccccc21	-127*
O=C(Nc1ccccc1Cl)c1cc2ccccc2o/c1=N\O	-121*
O=C(c1ccccc1)c1c[nH]c2cc3c(cc2c1=O)OCCO3	-67*
CN(C(=O)/C=C/c1ccc2c(c1)OCO2)c1ccccc1	-89*
Cc1ccc2nc(Cc3ccc(N)cc3)[nH]c2c1	-90*
COc1ccc(-c2noc(C3CCCN(C(=O)Nc4ccccc4F)C3)n2)cc1 (stereo not given)	-114*
SMILES	aSyn 5UTR act
Cc1ccc(C(C)C)c(OCc2ccc(C(=O)N/N=C/c3ccc(O)cc3O)cc2)c1	96
O=C(Nc1ccc(OCc2ccccc2)cc1)c1cccs1	-158*
N#Cc1c(/N=C/c2cccs2)sc2c1CCC2	-88*
Cn1c(=O)n(CCOc2ccccc2Cl)c2ccccc21	-99*
Cc1c(C(=O)N/N=C/c2c(O)ccc3ccccc23)nnn1-c1nonc1N	63
CC(OC(=O)CNC(=O)c1ccccc1F)C(=O)Nc1nc(-c2ccccc2)cs1 (stereo not given)	-104*
C=CCn1c(SCC(N)=O)nc2scc(-c3ccc(C)o3)c2c1=O	-84*
CCC(C)C(=O)N1CCc2cc(-c3csc(N)n3)ccc21 (stereo not given)	-172*
CCCn1c(CNc2ccccc2O)nc2ccccc21	-84*
COC(=O)c1c(NC(=O)c2ccc(OC(C)C)cc2)sc2c1CC(C)(C)NC2(C)C	103
Cc1cccc(/C(N)=N/OC(=O)c2ccoc2C)c1	-116*
O=C(Nc1ncc(Cc2ccccc2Cl)s1)C1CCCO1 (stereo not given)	-89*
Cn1nccc1C(=O)Nc1sc2c(c1C(N)=O)CCCC2	-126*
